# From PubChem BioAssay (NCI)
# Several values for one entry are separate records, joined by “and”; a condition that tells them apart may be missing. Identical values can stand only once. About 83,000 compounds went through this panel and 20% of them were active in at least one assay; those are over-represented in the sample as a whole.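 Step 1: grow cells in 96-well plates. Step 2: add test compound at a single concentration. Step 3: incubate 48 h. Step 4: record percent growth.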 Activity calls are given as the source filed them. Rule for the calls: active = growth percent below 10; inactive = the rest.
# Key:
# Test in all cases: NCI-60 one-dose screen, 48 h (100 = growth as untreated, 0 = no growth, -100 = all killed)
# Settings in all cases: 10 µM unless noted
# [1] = test system: SK-MEL-2 melanoma
# [2] = test system: EKVX NSCLC
# [3] = test system: SN12C renal
# [4] = test system: UO-31 renal
# [5] = test system: TK-10 renal
# [6] = test system: ACHN renal
# [7] = test system: CAKI-1 renal
# [8] = test system: A498 renal
# [9] = test system: CCRF-CEM leukemia
# [10] = test system: MOLT-4 leukemia
Structure (SMILES),growth [1],growth [2],growth [3],growth [4],growth [5],growth [6],growth [7],growth [8],growth [9],growth [10]
C#C[C@]1(O)CC[C@H]2[C@@H]3CC=C4c5sc(Nc6cccc(F)c6)nc5CC[C@]4(C)[C@H]3CC[C@@]21C,27.8% (inactive),25% (inactive),45.6% (inactive),17.1% (inactive),65.1% (inactive),35% (inactive),7.13% (active),31.7% (inactive),8.66% (active),5.5% (active)
CC1CC(=O)C2=C(C1)Nc1ccc(Br)cc1CC2c1c[nH]c2ccc(Br)cc12 (stereo not given),37.3% (inactive),41.2% (inactive),53.6% (inactive),50.9% (inactive),79.4% (inactive),48.6% (inactive),38.1% (inactive),19.7% (inactive),29.7% (inactive),35.8% (inactive)
CC1(C)C=Cc2cc(/C(N)=N/C(N)=N/c3nc4ccccc4s3)ccc2O1,110% (inactive),30.7% (inactive),52.4% (inactive),64.9% (inactive),113% (inactive),88.7% (inactive),65.3% (inactive),114% (inactive),46.3% (inactive),61.8% (inactive)
CNc1sc(S(=O)(=O)NC)nc1S(=O)(=O)c1ccc(C)cc1,103% (inactive),95.2% (inactive),101% (inactive),77.7% (inactive),95.5% (inactive),101% (inactive),91.9% (inactive),93.1% (inactive),104% (inactive),100% (inactive)
O=C(CCCCCCN1CC(=O)N2[C@@H](c3cccs3)c3[nH]c4ccccc4c3C[C@H]2C1=O)NO,77.8% (inactive),92.2% (inactive),93.8% (inactive),82.7% (inactive),85.5% (inactive),96.7% (inactive),88.5% (inactive),87.3% (inactive),24.2% (inactive),19.3% (inactive)
O=S(=O)(NCCCNc1nccc(-c2[nH]c(-c3ccccc3)nc2-c2ccc(F)c(O)c2)n1)c1cccc(F)c1,39.2% (inactive),99.8% (inactive),99.1% (inactive),139% (inactive),134% (inactive),93.2% (inactive),95.5% (inactive),93.5% (inactive),37% (inactive),44.3% (inactive)
C1=CC(c2nn3c(-c4ccccc4)nnc3s2)=Cc2ccccc2O1,74.7% (inactive),88.5% (inactive),78.9% (inactive),53.4% (inactive),116% (inactive),76.7% (inactive),47.6% (inactive),67.5% (inactive),27.9% (inactive),39.2% (inactive)
CC(=C(c1ccc(OCCN2CCCC2)cc1)c1ccc(OCCN2CCCC2)cc1)c1ccc(Cl)cc1,-2.54% (active),37.3% (inactive),47.9% (inactive),-74% (active),78.6% (inactive),-72.5% (active),26.8% (inactive),86.5% (inactive),-48.6% (active),-43% (active)
COc1cc2oc(-c3cccc(NC(=O)c4cccc([N+](=O)[O-])c4)c3)cc(=O)c2c(OC)c1OC,91.5% (inactive),63.9% (inactive),40.2% (inactive),37.8% (inactive),92.7% (inactive),30.3% (inactive),49.7% (inactive),72.9% (inactive),59.7% (inactive),54% (inactive)
C/C=C/CC(C)C(O)[C@H](NC(=O)[C@@H]1CCCN1C(=O)[C@](C)(CC)NC(=O)CCCCCCCCC)C(=O)N[C@@](C)(CC)C(=O)N[C@@H](CCC(N)=O)C(=O)N[C@H](CCC(N)=O)C(=O)NC(C)(C)C(=O)NC(C)(C)C(=O)N[C@@H](CCC(N)=O)C(=O)N[C@H](CC(C)C)C(=O)N[C@H](CO)CC(C)C (stereo not given in full),108% (inactive) and -50% (active),55.1% (inactive) and -69.6% (active),28.8% (inactive) and -51.5% (active),55.2% (inactive) and -79.7% (active),107% (inactive) and -11.3% (active),76.8% (inactive) and -79.3% (active),42% (inactive) and -69.1% (active),12.7% (inactive) and -50.9% (active),60.2% (inactive) and -40% (active),49.5% (inactive) and -8.22% (active)
Brc1ccc(-c2cc(-c3ccc4c(c3)OC=CO4)n[nH]2)s1,97.3% (inactive),74.6% (inactive),99.1% (inactive),87.7% (inactive),149% (inactive),97.7% (inactive),62.9% (inactive),90.7% (inactive),79.4% (inactive),72.6% (inactive)
COc1cc(C(=O)c2cc(C(C)=O)c3cccc(C)n23)cc(OC)c1OC,-11.8% (active),53.6% (inactive),45.3% (inactive),45.2% (inactive),78.6% (inactive),51.4% (inactive),33.5% (inactive),21.9% (inactive),44.1% (inactive),38.6% (inactive)
Cc1ccc(Nc2nc(SC(C)C)nc(-c3ccccc3)c2C#N)cc1,112% (inactive),81.7% (inactive),95.8% (inactive),88.4% (inactive),82.1% (inactive),88.4% (inactive),75.8% (inactive),62.3% (inactive),81.7% (inactive),100% (inactive)
C#C[C@]1(O)CC[C@H]2[C@@H]3CC=C4c5sc(NCc6ccccc6)nc5CC[C@]4(C)[C@H]3CC[C@@]21C,-17.9% (active),55.4% (inactive),83.6% (inactive),13.2% (inactive),76.8% (inactive),61.8% (inactive),50.6% (inactive),8.6% (active),6.53% (active),-11.7% (active)
CC(=O)c1c([Si](C)(C)C)c2cc(C#N)ccn2c1C(=O)c1ccc(Br)cc1,89.4% (inactive),86.9% (inactive),96.6% (inactive),77.2% (inactive),98% (inactive),82.1% (inactive),52% (inactive),78.9% (inactive),91.8% (inactive),85.3% (inactive)
O=C(CCCCCCNC(=O)c1csc(Br)n1)NO,57.3% (inactive),53.3% (inactive),73.4% (inactive),22.7% (inactive),-3.87% (active),13.9% (inactive),21% (inactive),-4.04% (active),16.1% (inactive),17.4% (inactive)
O=C(/C=C/C=C/c1csc(Br)n1)NO,109% (inactive),102% (inactive),95.1% (inactive),71.9% (inactive),86.6% (inactive),92.6% (inactive),83.9% (inactive),92.8% (inactive),43.1% (inactive),75.3% (inactive)
CN1CCN(Cc2ccc(NC(=O)c3cncc(C#Cc4cnc(N)nc4)c3)cc2C(F)(F)F)CC1,-65.2% (active),43.9% (inactive),11.5% (inactive),4.98% (active),17.4% (inactive),7.78% (active),0.371% (active),-17.2% (active),30.9% (inactive),21.9% (inactive)
O=C(/C=C/c1cccc(F)c1)c1cccc(OCCCCOc2cccc(C(=O)/C=C/c3cccc(F)c3)c2)c1,101% (inactive),99% (inactive),95.2% (inactive),96% (inactive),100% (inactive),100% (inactive),99.1% (inactive),110% (inactive),102% (inactive),95% (inactive)
O=C(N/N=C\c1ccc(F)cc1)c1ccc2nc(-c3ccc(Br)cc3)[nH]c2c1,83.2% (inactive),53.1% (inactive),29.4% (inactive),55.4% (inactive),42.4% (inactive),12% (inactive),43% (inactive),80.8% (inactive),53.6% (inactive),31.7% (inactive)
COc1ccc2[nH]cc(-c3nn4cc(-c5ccncc5)nc4s3)c2c1,101% (inactive),55.4% (inactive),83.5% (inactive),23.3% (inactive),109% (inactive),57.5% (inactive),56.9% (inactive),68.9% (inactive),37.9% (inactive),50.4% (inactive)
Cc1nc(N)sc1-c1csc(Nc2ccc(C(F)(F)F)cc2)n1,8.77% (active),27% (inactive),29.2% (inactive),21.1% (inactive),35% (inactive),13% (inactive),33.9% (inactive),82.4% (inactive),21.3% (inactive),18.3% (inactive)
Cn1c(SCC(=O)c2ccc(F)cc2)nc2ccccc2c1=O,105% (inactive),79.6% (inactive),91.4% (inactive),74.2% (inactive),120% (inactive),96.4% (inactive),87.7% (inactive),99.5% (inactive),90.3% (inactive),95.8% (inactive)
Cc1cc(=O)[nH]c(O)c1C#N,116% (inactive),94.3% (inactive),102% (inactive),84.3% (inactive),107% (inactive),99.5% (inactive),90.6% (inactive),104% (inactive),99.6% (inactive),100% (inactive)
O=C(CSc1nnc(-c2ccc(Cl)cc2)n1-c1ccccc1)Nc1ccccc1Cl,95.5% (inactive),69.7% (inactive),29.4% (inactive),34.2% (inactive),85.1% (inactive),21.7% (inactive),74.6% (inactive),104% (inactive),76.7% (inactive),85.3% (inactive)
